Assay outcomes deposited in PubChem BioAssay by National Center for Advancing Translational Sciences (NCATS).
In the library only some 21% were active in any assay of this set; here they are far more common.
Pf growth 48h: P. falciparum growth inhibition at 48 hours (one generation). 310,000 tested, 5.9% active. AID 504832. Potency, µM (highest dose often 28.7 µM), for the others: at the top dose activity change, negative = inhibition, most hits filed as inhibitors. P. falciparum luciferase growth in erythrocytes, 48 h; also: potency is read from the fitted curve at half-maximal effect; % is scaled to controls: 0 for no effect and ±100 for the full control effect
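Here the parasites carry a stable luciferase gene and grow inside erythrocytes in Albumax-based RPMI medium with compound for one erythrocytic cycle. Activity is scored as loss of luminescent signal.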
AMA1 RON2 block: disrupts binding of P. falciparum AMA1 to RON2; AlphaScreen AMA1-biotinylated RON2 peptide binding; Potency, µM (top dose mostly 58.2 µM), for inactives: top-dose activity change, negative = inhibition, most hits filed as inhibitors; 360,000 tested, 0.2% active; AID 720542;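 also: potency is read from the fitted curve at half-maximal effect; 0% = vehicle wells and -100% = peptide control; nearly all actives have a fitted effect of over 45% in size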
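AMA1 (3D7) with his tag at 25 nM final met compounds first, then biotinylated RON2 peptide at 25 nM; detection used donor plus acceptor beads, 10 µg/mL apiece, read by AlphaScreen after 30 min at room temperature.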
HCV inhibitor: blocks hepatitis C virus | Huh7.5.1 HCVcc-Cre infection, luciferase reporter, 44 h | Potency, µM (top dose mostly 41.8 µM), without a hit: at the highest dose activity change, negative = inhibition, usual class: inhibitors | 340,000 tested, 3.4% active; also: potency is read from the fitted curve at half-maximal effect; % is scaled to controls: 0 for no effect and ±100 for the full control effect
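Cells (1,000/well) were plated 4 h before compound, then infected with HCVcc-Cre virus (~0.5 moi). After 44 h further culture, infection was read as luciferase luminescence following a 15 min substrate incubation at room temperature.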
Pf growth 96h: P. falciparum growth inhibition at 96 hour, primary screen for plastid delayed-death inhibitors; P. falciparum luciferase reporter growth, 96 h; Potency, µM (doses to about 28.7 µM), inactives show at the top dose activity change, negative = inhibition, most hits filed as inhibitors; 320,000 tested, 6.9% active; also: potency is read from the fitted curve at half-maximal effect; % is scaled to controls: 0 for no effect and ±100 for the full control effect
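Luminescence readout: decreased luciferase signal marks inhibited growth of reporter-expressing P. falciparum in infected red cells (2% hematocrit, 0.05% parasitemia final), exposed to compound two generations (96 h, 37 C, 5% CO2).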
Shiga inhibitor: blocks Shiga toxin action in Vero cells; Vero cells, Shiga toxin protein synthesis inhibition reporter; inhibition, % at 38.7 µM; 290,000 tested, 9.2% active; AID 2315; in the data active = inhibition mostly above about 28%, no sharp cut-off; inactive = mostly below about 43%; also: 0% is about no effect
Cycloheximide cs: counter-screen for Shiga toxin inhibitors: cycloheximide protein synthesis inhibition. AID 2314. cell reporter, cycloheximide protein synthesis inhibition counterscreen. max response, %. 300,000 tested, 12% active; in the data active = max response mostly above about 13%, no sharp cut-off; inactive = mostly below about 14%; also: read at 38.3 µM for the half of the compounds with a filed dose; 0% is about no effect
An asterisk follows results filed as active; i = inactive; ? = inconclusive; . = no result shown. Unless noted, calls follow the shape of the dose curve; as a rule, active = well fitted curve in the direction sought with a large enough effect; inconclusive = small, poorly fitted or top-dose-only effect, or another doubt; inactive = no such curve, though single readings can be large; an effect the other way counts as inactive or inconclusive.

SMILES | Pf growth 48h | AMA1 RON2 block | HCV inhibitor | Pf growth 96h | Shiga inhibitor | Cycloheximide cs
CN(C)CC/C=C1\c2cc(Cl)ccc2Sc2cc(F)c(F)cc21 | . | -15.4% | 11.2µM* | . | . | .
CC(=O)N1CCN(c2ccc(NC(=O)c3ccc(C)cc3)cc2)CC1 | 5.4% | -0.7% | -10.1% | 115.7% | 35.5 | 9.2
Cc1cccc(C)c1NC(=O)C[n+]1cc(-c2ccccc2)n2c1CCC2 | ? | -9.6% | 19.6% | 11.7µM* | 7.5 | -0.9
Fc1ccc(-c2nn(-c3ccccc3)cc2CNCc2ccccc2)cc1 | ? | -27.6% | ? | 15.9% | -4.9 | -3.4
CCCc1nn2c(=O)cc(CSCC(=O)Nc3ccccc3OC)nc2s1 | 4.1% | -0.2% | -1.1% | 26.3% | -4.8 | -5.5
Oc1c(C(c2ccccc2)N2CCCCC2)ccc2ccccc12 (stereo unspecified) | . | -5.2% | . | . | . | .
COc1ccccc1C/C(N)=N/OC(=O)c1ccc2c(c1)OCO2 | ? | 4.9% | ? | -1.6% | 104.5* | 44.3*
O=C(OCc1nnc(-c2ccccc2)o1)c1ccco1 | 1.1% | 9.6% | -7.9% | . | 11.9 | 16.8
Cc1ccc(S(=O)(=O)NC(=O)c2cc(C)n(-c3ccccc3)c2C)cc1 | 3.1% | -3.9% | 0.1% | -14.8% | -23.5 | 8.4
N=c1n(CC(=O)c2ccc([N+](=O)[O-])cc2)c2ccccc2n1Cc1ccccc1 | 8.28µM* | 0.8% | ? | ? | 16.2 | -0.4
CSc1ncccc1C(=O)Nc1cccc(S(=O)(=O)N(C)c2ccccc2)c1 | 9.28µM* | 0.0% | ? | ? | . | .
S=C(NN=C1C2CC3CC(C2)CC1C3)Nc1ccccc1 | . | 49.6% | 13.1% | 10.4µM* | 146.0* | 52.8*
CCCCc1c(-c2ccccc2OC)ncn1Cc1cccc(-c2ccccc2)c1 | . | -12.8% | . | . | . | .
c1ccc(-c2noc(CSc3nnnn3C3CCCCC3)n2)cc1 | 69.8% | -0.6% | -1.2% | 3.1% | 45.7 | 28.5*
O=S1(=O)N[C@H](Cc2ccccc2)COc2cccc(N3CCC[C@@H]3CO)c21 | . | 23.6% | . | . | . | .
C=CCN(c1ccc(C(=O)NCCc2ccccc2)cc1)S(C)(=O)=O | . | 5.4% | 2.0% | 73.7% | 44.5 | 40.3*
Cc1ccc(C(=O)NCC(=O)NC23CC4CC(CC(C4)C2)C3)cc1 | 72.6% | 0.0% | 25.9% | 71.2% | 68.5* | 37.4*
Cc1cc(NC(=O)CCN2CCN(CCO)CC2)ccc1Br | ? | -2.6% | 18.1% | 0.0% | -6.4 | 0.1
O=C(NC(=S)NCc1ccco1)c1ccccc1 | 3.9% | 1.9% | 19.2% | 26.3% | -3.5 | -2.0
O=C(CSc1ccc2nnc(-c3ccccn3)n2n1)Nc1ccc(F)cc1F | ? | -24.5% | ? | ? | -11.0 | 1.9
Cc1ccc(NCC(=O)c2ccccc2)cc1Cl | ? | -0.3% | -3.5% | ? | 102.4* | 23.9*
Cc1cccc(-c2nnc(SCC(=O)N3CCOCC3)o2)c1 | 118.6% | 3.7% | 4.2% | ? | 70.5* | 20.7*
CC1(C)Nc2ccc(O)cc2-c2c1ssc2=S | ? | ? | ? | 8.28µM* | -3.5 | -2.4
Cc1ccc(-c2ccc(CN3C(CC(C)C)C(=O)N(Cc4cn(CC5CCCCC5)nn4)CCS3(=O)=O)cc2)cc1 (stereo unspecified) | . | -2.1% | . | . | . | .
CC(=O)N(c1ccccc1)C1CC(C)N(C(=O)c2ccccc2)c2ccccc21 (stereo unspecified) | 0.0% | 5.9% | -28.7% | 17.4% | . | 3.7
SMILES | Pf growth 48h | AMA1 RON2 block | HCV inhibitor | Pf growth 96h | Shiga inhibitor | Cycloheximide cs
Cc1ccc(S(=O)(=O)NCCN=Cc2ccc(N(C)C)cc2)cc1 | 3.3% | 10.6% | 7.5% | 7.38µM* | -6.1 | 1.2
Fc1cccc(Cl)c1Cn1nnc(-c2ccc(N3CCOCC3)cc2)n1 | -10.4% | 12.1% | 7.3% | 23.1% | -3.6 | 1.3
[O-][n+]1c2ccccc2c2n1CCN1CCOC21c1ccc(Cl)cc1 (stereo unspecified) | ? | -6.1% | ? | ? | . | .
S=C1NCc2cncnc2N1 | . | 0.1% | . | . | . | .
Cc1noc(C)c1NC(=O)N(C)C[C@H]1OCCCC[C@@H](C)Oc2ccc(NS(=O)(=O)c3ccccc3)cc2C(=O)N([C@H](C)CO)C[C@@H]1C | . | 0.9% | . | . | . | .
COc1ccc(CC(=O)NNC(=O)COc2ccc(Br)cc2C)cc1OC | 0.6% | 34.9% | 16.7% | -25.0% | 13.5 | -3.3
COc1cc([N+](=O)[O-])ccc1NC(=O)CSc1nc2ccccc2n1-c1ccccc1 | 8.28µM* | . | 0.6% | 10.4µM* | -3.2 | 0.9
O=C(CSc1nc2sc3c(c2c(=O)n1-c1ccccc1)CCCC3)NCc1ccco1 | -5.6% | 0.0% | 1.2% | ? | -11.7 | -3.0
O=C(c1cc(-c2ccncc2)nc2ccc(Cl)cc12)N1CCN(Cc2ccc3c(c2)OCO3)CC1 | ? | ? | ? | 9.5% | -5.0 | -6.6
Cc1ccc(NC(=O)CCCNC(=O)c2ccc(Cl)cc2)c(O)c1 | 45.2% | 20.2% | 1.4% | 63.6% | 91.0* | 69.0*
COc1ccc(NC(=O)c2ccc(C(=O)c3ccccc3)o2)cc1 | 7.38µM* | 17.1% | -5.6% | 35.7% | 28.2 | 30.2*
NC(=O)[C@H](Cc1cc2ccccc2s1)NC(=O)[C@@H]1CC2(CC(c3cccc(NC(=O)[C@@H]4CCC(=O)N4)c3)=NO2)CN1C(=O)c1ccccc1 (stereo partly specified) | 13.1µM* | 15.8% | 21.7% | 10.4µM* | -18.6 | -3.0
COc1ccc(N2CC(O)=C(c3nc4ccccc4s3)C2=N)cc1 | -18.0% | 14.0% | -3.2% | 3.4% | 67.7 | 19.7*
Cc1ccc(-c2nnc(-c3ccccc3)c(-c3ccccc3)n2)cc1 | 9.9% | -14.9% | -6.5% | ? | -8.7 | 1.2
CC(C)c1ccc(CNCc2ccccc2)cc1 | 19.7% | -6.7% | -9.6% | -28.2% | 59.6* | 32.1*
CC(=O)c1ccc(-c2cccc(-c3nc4ccccn4c3NC3CCCCC3)c2)cc1 | 11.7µM* | -20.1% | 10µM* | ? | . | .
Cc1ccc(C(=O)NCC(=O)OCC(=O)NCC(F)(F)F)cc1 | 10.7% | 1.5% | 12.1% | 8.3% | -5.5 | 17.6*
Cc1cccc(NC(=O)C(=O)NCC2CCCO2)c1 (stereo unspecified) | 143.2% | 2.1% | 0.0% | 9.6% | 51.4* | 43.2*
Cc1cc(C(=O)Nc2nnc(C3CCCCC3)s2)cs1 | 109.4% | -6.8% | 0.5% | -0.4% | 62.5 | 38.1*
O=C(c1ccccc1F)N1CCN(S(=O)(=O)c2ccc(S(=O)(=O)N3CCCCC3)cc2)CC1 | 14.4% | 15.9% | 13.9% | 31.4% | -8.2 | -4.0
O=S(=O)(c1ccc(NC(=S)NC23CC4CC(CC(C4)C2)C3)cc1)N1CCCCC1 | . | 18.1% | . | . | . | .
N/C(=N\N=C\c1ccc(Cl)cc1)N/N=C/c1ccc(Cl)cc1 | 0.757µM* | . | . | 0.849µM* | . | .
